93 compounds from PubChem BioAssay AID1578 (Sanford-Burnham Center for Chemical Genomics, 2009) can be followed below.

The structures appear in SMILES notation. Values joined by “and” are separate entries in the source; they are usually repeats but may differ in a detail not shown here. Equal values may be shown once. The campaign covered roughly 290,000 compounds. About 3,000 (1%) were called active. No stated cut-off is given here; in the data, active means inhibition mostly above about 36% (no sharp cut-off); inactive means mostly below about 34%. The entries come from a sample that favours actives as a whole. Where a structure was tested more than once in an assay, its records may differ in their call.

A short description of the experiment: inhibition of NOD1-driven NF-kB reporter – cell-based, luminescence, uHTS, primary screen (AID 1578).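 Further: HEK-293T reporter cells stimulated with the NOD1 agonist gamma-tri-DAP.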 The conditions noted are these: NOD1-driven NF-kB luciferase reporter cells, at 4 µM, stronger effect = higher value. (In general: In a reporter assay the amount or activity of a reporter protein is the signal.)
What is called inhibition is the change of the read-out against control, counted positive when it falls. For `Cc1nc(C)n(CCNC(=O)c2ccco2)n1`, the inhibition was -15.3% (inactive).
`Cc1ccc2[nH]cc(/C=C/c3cc[n+](C)cc3)c2c1`: the inhibition is 4.2% (inactive).
The figure for `CC(C)(C)c1cc(CN2CCC(O)CC2)cc(C(C)(C)C)c1O` is 36.7% (inactive); for `Cc1ccc(OCCCCNC2CCCCC2)c(C)c1` it is 30.3% (active); for `CN1CCC(OC(=O)Cc2ccc(Cl)cc2)CC1` it is -12.1% (inactive).
The figure for `CCOc1ccc(-c2nc(CSCC(=O)N3CCN(C(=O)c4ccco4)CC3)c(C)o2)cc1` is -28.8% (inactive); for `COc1cc(O)c2c(c1)OC(C)(C)CC2=O` it is 5.2% (inactive).
For the compound `COc1ccc(Br)cc1C(=O)NC(=S)Nc1ccc2[nH]c(=O)[nH]c2c1`, the inhibition was -35.1% (inactive).
The value for `Cc1ccc(Oc2cnc3ccccc3n2)cc1` was 18.8% (inactive); that for `O=C(Cn1c(=O)c2cccn2c2ccccc21)Nc1ccc(F)cc1F` was -12.1% (inactive).
The value for `COc1cc(OC)cc(C(=O)NC2CC(C)(C)NC(C)(C)C2)c1` was 83% (active); that for `Cc1c(/C=N/NC(=O)c2ccc(O)cc2)c2ccccn2c1C(=O)c1ccc(F)cc1` was 17.9% (inactive); that for `CC(C)(C)c1nc(CN2CCCCC2)cc(CN2CCCCC2)c1O` was -2.5% (inactive).
The value for `Cc1cc(C(=O)CN2C(=O)c3ccccc3C2=O)c(C)n1Cc1cccs1` was 13.2% (inactive); that for `CC(Oc1ccc(Cl)cc1Cl)c1nc(-c2ccc(NC(=O)c3ccccn3)cc2)no1` (stereo not drawn) was -18.6% (inactive).
With `Cc1ccc(COc2ccsc2C(=O)NNC(N)=S)cc1`, the inhibition is -29.4% (inactive).
Take `COc1ccc(OC)c(Nc2nc(-c3c(C)nc4ncccn34)cs2)c1`: the inhibition is -9.4% (inactive).
The value for `O=[N+]([O-])c1ccc(Sc2n[nH]c(-c3ccncc3)n2)nc1` was -10.2% (inactive); that for `Cc1cccc(OCC(=O)NNC(=O)CSc2ncc(C#N)c(N)n2)c1` was 98.2% (active); that for `Cc1cc(C(=O)CSc2cccc[n+]2[O-])c(C)n1-c1ccc(OC(F)F)cc1` was 2.7% (inactive).
For `Cc1ccc(Nc2ccccc2N)cc1`, the inhibition was 59.7% (active).
For `CCCCN(C)CCNC(=O)c1cc2c(=O)[nH]c3ccccc3c2n1C`, the inhibition is -7.1% (inactive).
On to `C/C(=N\NC(=O)c1ccc(-c2ccccc2)cc1)c1ccco1`, for which the inhibition was -46.6% (inactive).
For `O=C(Nc1ccccc1)c1cn2ccccc2n1`, the inhibition is 1.1% (inactive).
As for `CCOC(=O)CC1C(=O)NCCN1c1nc2c(C)cccn2c(=O)c1/C=C1\SC(=S)N(C(C)CC)C1=O` (stereo not drawn), the inhibition is 35.4% (active).
In the case of `NC(=O)N/N=C(/CCCCCC/C(=N\NC(N)=O)c1ccccc1)c1ccccc1`, the inhibition was 36.6% (active).
As for `COc1ccc(C(=O)O/N=C2\CCCc3nonc32)cc1`, the inhibition was -0.9% (inactive).
The value for `CCOC(=O)c1ccccc1NC(=O)c1cn(-c2ccc(OC)cc2)c(=O)c2ccccc12` was 73.4% (active); that for `CCN(CC)S(=O)(=O)c1cc([N+](=O)[O-])ccc1NNC(=O)Nc1ccc(Cl)c(Cl)c1` was 83.8% (active); that for `O=C(CN1CC[n+]2c(-c3cccs3)csc21)c1ccc(Br)cc1` was 5% (inactive).
With `O=C(CCl)Nc1cccc(CP(=O)(c2ccccc2)c2ccccc2)c1`, the inhibition is 106% (active).
For the compound `CN(C)c1ccc(/C=C/c2cccc[n+]2[O-])cc1`, the inhibition is 2.7% (inactive).
Turning to `CCN1/C(=C/c2ccc3ccccc3[n+]2CCCS(=O)(=O)[O-])C=Cc2cc(C)ccc21`, the inhibition was -1.5% (inactive).
On to `CCc1nc(Nc2ccc(N3CCN(C(C)=O)CC3)cc2)c2oc3ccccc3c2n1`, for which the inhibition is 7.6% (inactive).
Consider `CCOC(=O)c1c(NC(=O)CSc2nnc(C)c(=O)[nH]2)sc2c1CCCC2`, for which the inhibition is 11.2% (inactive).
In the case of `CCCCn1c(=O)[nH]c(=O)c2c1nc(Cn1ncc(Cl)c(Cl)c1=O)n2CCC`, the inhibition was 85% (active).
With `CCOC(=O)N1CCN(C(=O)c2ccc(Cn3c(=S)[nH]c4cc(C(=O)OC)ccc4c3=O)cc2)CC1`, the inhibition is -11% (inactive).
Turning to `COc1ccc(CC(=O)Oc2ccc(F)cc2)cc1`, the inhibition was -9.7% (inactive).
The value for `COc1ccc(C(=O)n2cnc3ccccc32)cc1` was -10.8% (inactive); that for `O=C(c1ccc(Cn2c(=O)[nH]c3ccccc3c2=O)cc1)N1CCN(c2ccccn2)CC1` was -8.3% (inactive).
Take `CC(=O)c1cccc(OCC(O)CNCC2CCCCC2)c1` (stereo not drawn): the inhibition was -5.6% (inactive).
For `O=C(/C=C/NCc1cccnc1)C(F)(F)C(F)(F)F`, the inhibition is -53% (inactive).
Take `O=Nc1c(O)n(Cc2cccc(Cl)c2)c2ccccc12`: the inhibition was 34.1% (inactive).
With `CC(=O)/C(C#N)=C1\NC(=O)C(Cc2cc(Cl)ccc2Cl)S1` (stereo not drawn), the inhibition is 55% (active).
Take `COc1cccc(CN2CCN(C(=S)NCc3ccc(Cl)cc3)CC2)c1`: the inhibition was -10.4% (inactive).
The figure for `C/C(N)=C(/C#N)C(=O)COC(=O)CC12CC3CC(CC(C3)C1)C2` is 14.9% (inactive); for `CCCSC(=S)c1c(C)[nH]n(-c2ccccc2)c1=O` it is 50.5% (active); for `O=C(NC1CCCCC1)c1ccc(S(=O)(=O)c2ccccc2Cl)c([N+](=O)[O-])c1` it is 91.4% (active).
With `O=c1ccc(Cc2ccc(Cl)cc2)n[nH]1`, the inhibition was -29.8% (inactive).
Take `COc1ccc(N2CCN(C(=O)C(C)(C)Oc3ccc(Cl)cc3)CC2)cc1`: the inhibition is -14.6% (inactive).
Take `O=C(CN1CCN(c2ccccc2)CC1)Nc1ccc(Oc2ccccc2)cc1`: the inhibition was -2.2% (inactive).
Consider `COc1ccc(C(=O)/C(C#N)=N/Nc2ccccc2[N+](=O)[O-])cc1`, for which the inhibition is 42.9% (inactive).
`COc1cc(/C=C(\NC(C)=O)C(=O)NC(C)(C)CC(C)(C)C)ccc1OC(C)=O`: the inhibition was -17.3% (inactive).
The figure for `c1ccc(Cc2nnc(Sc3ccccc3)c3ccccc23)cc1` is 40.8% (inactive); for `COc1ccccc1N1CCN(C(=O)CCCNC(=O)Cn2cnc3sc(C)c(C)c3c2=O)CC1` it is 17.8% (inactive); for `O=[N+]([O-])c1cc2c(cc1/C=N/Nc1nc(Nc3ccccc3)nc(N3CCCCC3)n1)OCO2` it is -23% (inactive).
The figure for `FC(F)(F)c1cnc(NNC(=S)Nc2ccc(Cl)cc2)c(Cl)c1` is 104% (active); for `CC(C)(C)c1ccc(C(=O)N2CCCN(c3ccc([N+](=O)[O-])cn3)CC2)cc1` it is -3.4% (inactive).
With `COc1ccc(CN2CCNC(=O)C2CC(=O)NCCc2cnccn2)cc1C` (stereo not drawn), the inhibition is -22.4% (inactive).
For `Cc1ccc(S(=O)(=O)N2CCN(C(=O)c3sccc3-c3ccccc3)CC2)cc1`, the inhibition was -24.8% (inactive).
Take `CCOC(=O)C1=C(CCl)NC(=O)NC1c1ccc2c(c1)OCO2` (stereo not drawn): the inhibition is 72.5% (active).
Take `Cc1nc(Cl)c(C(=O)NCc2ccccc2)c(C)c1Cl`: the inhibition is -37.4% (inactive).
As to `Cc1ccc(C(=O)N/N=C(/CC(=O)c2cccs2)C(F)(F)F)cc1`, the inhibition was 70% (active).
On to `CC(NC(=O)CN1CCCC1)C12CC3CC(CC(C3)C1)C2` (stereo not drawn), for which the inhibition is 1.9% (inactive).
Regarding `Cc1ccc(CNC(=O)C2CCCN(c3cnccn3)C2)cc1` (stereo not drawn), the inhibition is -5.5% (inactive).
The figure for `COc1cccc(Nc2c(Nc3cccc(OC)c3)c(=O)c2=O)c1` is -10.3% (inactive).
`COc1cc(CN2CCN(CCOCCO)CC2)cc(OC)c1OC`: the inhibition was -4.8% (inactive).
The figure for `O=CNCCc1nc2ccccc2n1CCc1ccccc1` is 15% (inactive).
Consider `Cc1nc2ccccn2c1-c1ccnc(SCc2ccc(Cl)cc2)n1`, for which the inhibition is 37.7% (active).
The figure for `CCOc1cc2[nH]c(=O)n(CCCN3CCCC3=O)c(=O)c2cc1OCC` is 0.4% (inactive).
Take `CC1CSc2ccccc2NC1=S` (stereo not drawn): the inhibition was -19.1% (inactive).
Take `Nn1cc(-c2ccccc2)nc1SCC(=O)Nc1cccc(S(N)(=O)=O)c1`: the inhibition was 3.3% (inactive).
For `Cc1ccc(O)c(C(=O)c2cc(C#N)c(=O)n(Cc3ccccc3)c2)c1`, the inhibition is -10.3% (inactive).
For the compound `Cc1cccc(/C=C/C(=O)c2ccc(NC3=NCCCS3)cc2)c1`, the inhibition was 32.1% (inactive).
For the compound `CCCC(=O)C1=C(O)C(C(=O)OC)C(C)(C)CC1=NC` (stereo not drawn), the inhibition was 11.5% (inactive).
Turning to `CCn1c(=O)c([N+](=O)[O-])c(N2CCSCC2)c2ccccc21`, the inhibition is 8.8% (inactive).
Regarding `Clc1ccccc1OCCn1cnc2ccccc21`, the inhibition is -21.1% (inactive).
The value for `CCCCN(CC)S(=O)(=O)c1ccc2c(c1)n(C)c(=O)c(=O)n2C` was -6% (inactive); that for `COc1cccc(CN(C)CC(=O)NCc2ccccc2Cl)c1` was 8.1% (inactive); that for `Cc1sc(NC(=O)c2ccccc2)c(C#N)c1-c1ccccc1` was -17.1% (inactive).
Consider `O=S(=O)(c1cc(F)ccc1F)N1CCN2CCCC2C1` (stereo not drawn), for which the inhibition was 50.7% (inactive).
As for `O=C(O)CSc1cccc2cccnc12`, the inhibition was 36% (inactive) and 65.2% (active).
Consider `O=C(Nc1ccc(F)cc1)Nc1nnc(-c2ccncc2)s1`, for which the inhibition was -10.7% (inactive).
`CN1CCN(S(=O)(=O)c2cccc(C(=O)Nc3sc4c(c3-c3nc5ccccc5[nH]3)CCCC4)c2)CC1`: the inhibition was -16% (inactive).
The value for `COC(=O)C1Cc2ccccc2CN1C(=O)CCl` (stereo not drawn) was 39.2% (inactive); that for `COCCNC(=O)CCCCCN1C(=O)CCC1=O` was 48.6% (active).
The value for `CCCn1nnnc1SCC(=O)N1CCCc2ccccc21` was -20% (inactive); that for `CC(=O)COc1cc2c(-c3cc4ccccc4o3)cc(=O)oc2cc1C` was 40.5% (inactive); that for `Cc1ccc(C2=NN(C(=O)CCl)C(c3ccco3)C2)o1` (stereo not drawn) was -45.6% (inactive).
Consider `CC1=C(C(=O)OCc2ccc3c(c2)OCO3)C(c2cccc([N+](=O)[O-])c2)NC(=O)N1` (stereo not drawn), for which the inhibition is 63.2% (active).
Consider `CCOc1ccc2noc3c2c1C(=O)c1ccccc1-3`, for which the inhibition is -12.5% (inactive).
Turning to `Fc1ccc(Nc2nc(-c3ccncc3)nc3ccccc23)cc1`, the inhibition was 1.1% (inactive).
Take `O=C(Nc1ccc(NC(=O)c2cccs2)cc1)c1cccs1`: the inhibition was -30.2% (inactive).
